{"source": "PubChem BioAssay (NCI)", "note": "The panel holds about 79,000 compounds, 15% with a hit somewhere; the sample as a whole holds those more often. A number with no mark means an inactive call. Active and inactive are the calls of the source. Cut-off read from the data, not from the text of the source: active = growth inhibition above about 70%; inactive = the rest. Where a SMILES comes first, the peptide text is derived from it.", "data": [{"test": "NCI Yeast Anticancer Drug Screen. Data for the sgs1 mgt1 strain (AID 161);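 note: 0% = growth of cultures given vehicle only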", "details": "S. cerevisiae sgs1 mgt1 strain, at 50.0 µM, stronger effect = higher value", "procedure,_shortened": "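Genetically altered yeast, compound exposure, growth inhibition relative to vehicle.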", "values": [{"smiles": "NC(CCCO)C(=O)O", "note": "(centres undefined)", "growth inhibition": "-24.1%"}, {"smiles": "Oc1ccccc1C1SCSCS1", "growth inhibition": "14.1%"}, {"smiles": "O=C1NN2CCCN=C2c2ncccc21", "growth inhibition": "8.1%"}, {"smiles": "CCC(=O)OC1CCC2(C)C(=CCC3C2CCC2(C)C(C(C)CCCC(C)C)CCC32)C1", "note": "(centres undefined)", "growth inhibition": "-20.6%"}, {"smiles": "Cc1ccc(S/C=C/Sc2ccc(C)cc2)cc1", "growth inhibition": "3.55%"}, {"smiles": "O=C1OC(Nc2ccccc2)C(Cl)=C1Cl", "note": "(centres undefined)", "growth inhibition": "22.5%"}, {"smiles": "CCCCOC(=O)Nc1ccccc1OCC", "growth inhibition": "-0.35%"}, {"smiles": "Cc1cccc(NC(C(=O)O)c2ccccc2)c1", "note": "(centres undefined)", "growth inhibition": "-12.8%"}, {"smiles": "O=C(/C=C/c1ccccc1)OCCCl", "growth inhibition": "-17.9%"}, {"smiles": "CCCCCCCCCCCCCCCCCCNc1ccccc1", "growth inhibition": "12.2%"}, {"smiles": "CC(C)=CC(=O)OC1C2C(CC(C)C3C(O)CC(=O)C13C)OC(=O)C2C", "note": "(centres undefined)", "growth inhibition": "-0.2%"}, {"smiles": "O=C(O)c1ccc(Nc2nc3ccccc3nc2-c2cccs2)cc1", "growth inhibition": "5.95%"}, {"smiles": "CSCCC(N)C(=O)NC(CCSC)C(=O)O", "note": "(stereo not drawn) (H-Met-Met-OH; configuration not given here)", "growth inhibition": "2.4%"}, {"smiles": "O=C(NC(=O)C(Cl)Cl)OC1c2cc(Cl)ccc2-c2c(Cl)cc(Cl)cc21", "note": "(centres undefined)", "growth inhibition": "99.3% (active)"}]}]}
